Results from PubChem BioAssay.
For some assays here: Results with a measured potency or affinity are listed apart. Activity calls are given as the source filed them. The rule behind the calls is not given here.

Molecular target: Plasmodium falciparum protein kinase 6 (PK6, PF3D7_1337100) (UniProt Q8IDW1)
Assay: PfPK6 kinase inhibitors, biochemical, TCAMS library (AID 1159586)
Settings: recombinant PfPK6, Kinase-Glo ATP depletion luminescence

Chain of Plasmodium falciparum protein kinase 6 (PK6, PF3D7_1337100) (Q8IDW1 1-305): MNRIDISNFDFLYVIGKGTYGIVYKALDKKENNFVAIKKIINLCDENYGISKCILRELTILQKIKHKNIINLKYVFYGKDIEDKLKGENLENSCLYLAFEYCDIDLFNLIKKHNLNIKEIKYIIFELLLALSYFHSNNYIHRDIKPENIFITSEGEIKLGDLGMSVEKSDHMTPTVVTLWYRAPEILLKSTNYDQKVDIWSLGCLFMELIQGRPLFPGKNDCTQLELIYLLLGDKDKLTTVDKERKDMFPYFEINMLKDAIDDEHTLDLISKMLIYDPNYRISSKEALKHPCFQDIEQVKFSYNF

outcome, inactive:
c1cncc(Oc2ccc(Nc3ccnc4cc(-c5cccc(CN6CCCCC6)c5)ccc34)cc2)c1
CCCC(C)NC[C@@H](O)[C@H](Cc1ccccc1)NC(=O)c1cc(C2CCCC2)cc(N2CCCCS2(=O)=O)c1 (stereo not given in full)
O=C(Nc1ccc(Cl)cc1)Nc1cccc(-c2ccc(-c3nc4ccccc4[nH]3)cc2)c1
CC(=O)c1ccc(NC(=O)Nc2ccc(N(C)c3ccnc(NC4CC4)n3)cc2)cc1
CCOc1c(N2CCN(CCCCNC(=O)c3ccc(NC(=O)c4ccc(Cl)cc4)cc3)CC2)ccc2ccccc12
CCCCc1cc(NCc2ccncc2)nc(Nc2ccc(C)cc2)n1
Cc1ccc(F)c(C(=O)Nc2cccc(-c3nn4ccccc4c3-c3ccnc(Nc4cccc(F)c4)n3)c2)c1F
O=C(CSc1ccccn1)Nc1c(F)cccc1F
Cc1cccc2[nH]c(-c3ccc(-c4ccc(NC(=O)Nc5ccc(Cl)c(Cl)c5)cc4)s3)nc12
O=c1ccc2ncc(Cl)c3c2n1CC3CN1CCC(NCc2cc3c(cn2)OCCO3)CC1 (stereo not given)
Cc1cc(-c2nc3cncc(-c4cccc(CN5CCCC5Cc5cccnc5)c4)c3n2C)nn1C (stereo not given)
C=C[C@]1(C)C[C@@H](OC(=O)NC(=O)C2CCN(C(=O)CSc3ccccc3)CC2)[C@]2(C)[C@H](C)CC[C@]3(CCC(=O)[C@H]32)[C@@H](C)[C@@H]1O
COc1ccc2c(c1)[nH]c1c(/C=C/c3ccc([N+](=O)[O-])cc3)nccc12
CN1CCN(CCCN(Cc2cccc(-c3ccc(CNCc4ccc5c(c4)OCO5)cc3)c2)C(=O)CCC2CCCC2)CC1
Cc1cc(N[C@@H](Cc2ccccc2)C(=O)NCc2cccc(F)c2)nc(NCCc2cccnc2)n1
O=S(=O)(c1cc(Cl)c(Cl)cc1Cl)N1CCCCC(c2ccc(C(F)(F)F)cc2)=N1
COc1ccc(CCn2c(=N)c(C(=O)NCc3ccc(C)cc3)cc3c(=O)n4ccccc4nc32)cc1
FC(F)(F)c1cccnc1N1CCC(Nc2nc3ccc(Cl)cc3[nH]2)CC1
CCOc1cccc2nc(NCCCNCc3ccc(Cl)c(Cl)c3)cc(NCCCNCc3ccc(Cl)c(Cl)c3)c12
O=[N+]([O-])c1ccc2ncnc(Nc3ccc(F)c(Cl)c3)c2c1
O=C(NCc1ccc(F)cc1)Nc1ccc(-c2cccc(-c3nc4ccc(F)cc4[nH]3)c2)cc1
Clc1ccc(-c2ccc(C=NNc3nc(Nc4ccccc4)nc(Nc4ccccc4)n3)o2)cc1Cl
COc1ccc(Nc2c3ccc(Cl)cc3nc3ccc(OC)cc23)cc1
CCC(C)NC(=O)CN1CN(c2ccccc2)C2(CCN(C(=O)c3ccc(C(C)(C)C)cc3)CC2)C1=O (stereo not given)
COc1ccc(C2CCN(CCCCNC(=O)c3ccc(NC(=O)c4ccc(Cl)cc4)cc3)CC2)c(C)c1
O=C(NCCc1ccccc1)c1cc(-c2cccnc2)cnc1NCC1CC1
Cc1nccc2c(NC(=O)N[C@@H]3CCN(c4ncc(C(F)(F)F)cc4Br)C3)cccc12
Nc1cccc(CNCc2cccc(-c3cccc(-c4nc5ccc(C(F)(F)F)cc5[nH]4)c3)c2)c1
CC1CN=C(c2cccc(NC(=O)Nc3cccc(C4=NCC(C)N4)c3)c2)N1 (stereo not given)
COc1ccc(-c2ccc(CN(C)C3CCC(NC(=O)c4cc5ccccc5[nH]4)CC3)cc2)cn1 (stereo not given)
N#Cc1ccc(-c2ccc(C(=O)NC3CCN(CCN4CCC(c5cn(CCO)c6ccccc56)CC4)CC3)cc2)cc1
COc1ccc(S(=O)(=O)Nc2cc(C)cc(Br)c2OC)cc1N1CCN(C(=O)C(Cl)(Cl)Cl)CC1
CC(C)CNCc1ccc(-c2ccccc2CN(C(=O)NCCc2ccccc2)C2CCN(Cc3ccccc3)CC2)cc1
c1ccn2c(Sc3ncnc4sccc34)ncc2c1
CC(Oc1ccc(NC(=O)c2cccs2)cc1)C(=O)c1ccc(Cl)cc1 (stereo not given)
Cc1cc(NCCC(=O)Nc2ccccc2)nc(NCCc2ccccc2)n1
COc1ccc2nccc(N3CCN(CCNCc4ccc5c(n4)NC(=O)CO5)CC3)c2n1
CN(C)C(=O)c1cc(CNCc2ccccc2)ccc1-c1cccc(CNCc2ccc(-c3ccccc3)cc2)c1
COC(=O)c1cccc(CNCc2cccc(-c3cccc(-c4nc5ccc(C(F)(F)F)cc5[nH]4)c3)c2)c1
CC[C@H](C)CNC(=O)c1cncc(-c2ccc(CNCCCc3ccccc3)cc2)c1

Molecular target: Protein kinase 7 (PK7), Plasmodium falciparum 3D7 (PF3D7_0213400) (UniProt Q7YTF7)
Assay: inhibition of Plasmodium PK7 catalytic activity – biochemical, TCAMS antimalarial set, Kinase-Glo luminescence (AID 1159587)
Settings: recombinant PfPK7, Kinase-Glo ATP depletion luminescence

Chain of Protein kinase 7 (PK7), Plasmodium falciparum 3D7 (PF3D7_0213400) (Q7YTF7 1-343): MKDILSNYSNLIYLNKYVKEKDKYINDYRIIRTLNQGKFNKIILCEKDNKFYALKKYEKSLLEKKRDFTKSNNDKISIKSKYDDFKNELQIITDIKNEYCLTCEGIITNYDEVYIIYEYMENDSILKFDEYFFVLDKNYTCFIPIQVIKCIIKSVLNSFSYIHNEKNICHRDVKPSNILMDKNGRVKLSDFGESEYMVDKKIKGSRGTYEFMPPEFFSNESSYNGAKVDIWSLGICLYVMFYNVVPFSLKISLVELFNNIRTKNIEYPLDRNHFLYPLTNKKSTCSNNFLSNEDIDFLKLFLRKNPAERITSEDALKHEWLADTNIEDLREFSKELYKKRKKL

outcome, inactive:
c1cncc(Oc2ccc(Nc3ccnc4cc(-c5cccc(CN6CCCCC6)c5)ccc34)cc2)c1
CCCC(C)NC[C@@H](O)[C@H](Cc1ccccc1)NC(=O)c1cc(C2CCCC2)cc(N2CCCCS2(=O)=O)c1 (stereo not given in full)
O=C(Nc1ccc(Cl)cc1)Nc1cccc(-c2ccc(-c3nc4ccccc4[nH]3)cc2)c1
CC(=O)c1ccc(NC(=O)Nc2ccc(N(C)c3ccnc(NC4CC4)n3)cc2)cc1
CCOc1c(N2CCN(CCCCNC(=O)c3ccc(NC(=O)c4ccc(Cl)cc4)cc3)CC2)ccc2ccccc12
CCCCc1cc(NCc2ccncc2)nc(Nc2ccc(C)cc2)n1
Cc1ccc(F)c(C(=O)Nc2cccc(-c3nn4ccccc4c3-c3ccnc(Nc4cccc(F)c4)n3)c2)c1F
O=C(CSc1ccccn1)Nc1c(F)cccc1F
Cc1cccc2[nH]c(-c3ccc(-c4ccc(NC(=O)Nc5ccc(Cl)c(Cl)c5)cc4)s3)nc12
O=c1ccc2ncc(Cl)c3c2n1CC3CN1CCC(NCc2cc3c(cn2)OCCO3)CC1 (stereo not given)
Cc1cc(-c2nc3cncc(-c4cccc(CN5CCCC5Cc5cccnc5)c4)c3n2C)nn1C (stereo not given)
C=C[C@]1(C)C[C@@H](OC(=O)NC(=O)C2CCN(C(=O)CSc3ccccc3)CC2)[C@]2(C)[C@H](C)CC[C@]3(CCC(=O)[C@H]32)[C@@H](C)[C@@H]1O
COc1ccc2c(c1)[nH]c1c(/C=C/c3ccc([N+](=O)[O-])cc3)nccc12
CN1CCN(CCCN(Cc2cccc(-c3ccc(CNCc4ccc5c(c4)OCO5)cc3)c2)C(=O)CCC2CCCC2)CC1
Cc1cc(N[C@@H](Cc2ccccc2)C(=O)NCc2cccc(F)c2)nc(NCCc2cccnc2)n1
O=S(=O)(c1cc(Cl)c(Cl)cc1Cl)N1CCCCC(c2ccc(C(F)(F)F)cc2)=N1
COc1ccc(CCn2c(=N)c(C(=O)NCc3ccc(C)cc3)cc3c(=O)n4ccccc4nc32)cc1
FC(F)(F)c1cccnc1N1CCC(Nc2nc3ccc(Cl)cc3[nH]2)CC1
CCOc1cccc2nc(NCCCNCc3ccc(Cl)c(Cl)c3)cc(NCCCNCc3ccc(Cl)c(Cl)c3)c12
O=[N+]([O-])c1ccc2ncnc(Nc3ccc(F)c(Cl)c3)c2c1
O=C(NCc1ccc(F)cc1)Nc1ccc(-c2cccc(-c3nc4ccc(F)cc4[nH]3)c2)cc1
Clc1ccc(-c2ccc(C=NNc3nc(Nc4ccccc4)nc(Nc4ccccc4)n3)o2)cc1Cl
COc1ccc(Nc2c3ccc(Cl)cc3nc3ccc(OC)cc23)cc1
CCC(C)NC(=O)CN1CN(c2ccccc2)C2(CCN(C(=O)c3ccc(C(C)(C)C)cc3)CC2)C1=O (stereo not given)
COc1ccc(C2CCN(CCCCNC(=O)c3ccc(NC(=O)c4ccc(Cl)cc4)cc3)CC2)c(C)c1
O=C(NCCc1ccccc1)c1cc(-c2cccnc2)cnc1NCC1CC1
Cc1nccc2c(NC(=O)N[C@@H]3CCN(c4ncc(C(F)(F)F)cc4Br)C3)cccc12
Nc1cccc(CNCc2cccc(-c3cccc(-c4nc5ccc(C(F)(F)F)cc5[nH]4)c3)c2)c1
CC1CN=C(c2cccc(NC(=O)Nc3cccc(C4=NCC(C)N4)c3)c2)N1 (stereo not given)
COc1ccc(-c2ccc(CN(C)C3CCC(NC(=O)c4cc5ccccc5[nH]4)CC3)cc2)cn1 (stereo not given)
N#Cc1ccc(-c2ccc(C(=O)NC3CCN(CCN4CCC(c5cn(CCO)c6ccccc56)CC4)CC3)cc2)cc1
COc1ccc(S(=O)(=O)Nc2cc(C)cc(Br)c2OC)cc1N1CCN(C(=O)C(Cl)(Cl)Cl)CC1
CC(C)CNCc1ccc(-c2ccccc2CN(C(=O)NCCc2ccccc2)C2CCN(Cc3ccccc3)CC2)cc1
c1ccn2c(Sc3ncnc4sccc34)ncc2c1
CC(Oc1ccc(NC(=O)c2cccs2)cc1)C(=O)c1ccc(Cl)cc1 (stereo not given)
Cc1cc(NCCC(=O)Nc2ccccc2)nc(NCCc2ccccc2)n1
COc1ccc2nccc(N3CCN(CCNCc4ccc5c(n4)NC(=O)CO5)CC3)c2n1
CN(C)C(=O)c1cc(CNCc2ccccc2)ccc1-c1cccc(CNCc2ccc(-c3ccccc3)cc2)c1
COC(=O)c1cccc(CNCc2cccc(-c3cccc(-c4nc5ccc(C(F)(F)F)cc5[nH]4)c3)c2)c1
CC[C@H](C)CNC(=O)c1cncc(-c2ccc(CNCCCc3ccccc3)cc2)c1
